The full data set covers some 8,800 targets. This sample favours those with a hit. About 0.5% of all pairs of compound and target were hits.
Columns and labels:
Experiment in all cases: log2 fold change, soluble protein after heating vs DMSO (PISA); higher = thermal stabilisation; K562 lysate, 10 uM; active = over 0.2 and 3.5 SD of the protein, either way, in both replicates (recomputed)
[1] = compound: CS(=O)(=O)CCNCc1ccc(-c2ccc3ncnc(Nc4ccc(OCc5cccc(F)c5)c(Cl)c4)c3c2)o1 [lapatinib]
Method in brief: (§1)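 A 30 min treatment with 10 μM compound was applied to crude K562 extract at 1 mg/mL protein in PBS pH 7.4 with 1 mM MgCl2. Heating for 3 min spanned 48°C-58°C, after which aliquots were pooled, adjusted to 0.5% NP-40 at 4°C and spun at 21,000xg for 90 min. TMTpro 16plex LC-MS/MS of the supernatant, with channel sums equalised, gave values recorded as log-two fold change in thermal stability against solvent controls, from duplicates.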

[2] = compound: CS(=O)(=O)N1CCN(Cc2cc3nc(-c4cccc5[nH]ncc45)nc(N4CCOCC4)c3s2)CC1 [pictilisib]
Method in brief: as §1

[3] = compound: C[C@@H](Oc1cc(-c2cnn(C3CCNCC3)c2)cnc1N)c1c(Cl)ccc(F)c1Cl [crizotinib]
Method in brief: as §1

[4] = compound: C[C@H](C1=CC=C(C=C1)C(=O)NC2=C3C=CNC3=NC=C2)N
Method in brief: as §1

[5] = compound: C[C@H](Nc1ncnc2nc[nH]c12)c1cc2cccc(Cl)c2c(=O)n1-c1ccccc1 [duvelisib]
Method in brief: as §1

[6] = compound: Cc1cc(Nc2cc(CN3CCOCC3)c3nc(C)c(Cc4ccc(Cl)cc4F)n3n2)n[nH]1 [gandotinib]
Method in brief: as §1

[7] = compound: Cc1cc(Nc2cc(N3CCN(C)CC3)nc(Sc3ccc(NC(=O)C4CC4)cc3)n2)n[nH]1 [tozasertib]
Method in brief: as §1

[8] = compound: Cc1ccc(-n2nc(C(C)(C)C)cc2NC(=O)Nc2ccc(OCCN3CCOCC3)c3ccccc23)cc1 [doramapimod]
Method in brief: as §1

[9] = compound: Cc1ccc(NC(=O)c2ccc(CN3CC[C@H](N(C)C)C3)c(C(F)(F)F)c2)cc1Nc1nccc(-c2cncnc2)n1 [bafetinib]
Method in brief: as §1

[10] = compound: Cc1cccc(CC(=O)N2CCc3c2ccc(-c2cn(C)c4ncnc(N)c24)c3F)n1
Method in brief: as §1

[11] = compound: Cc1cn(-c2cc(NC(=O)c3ccc(C)c(Nc4nccc(-c5cccnc5)n4)c3)cc(C(F)(F)F)c2)cn1 [nilotinib]
Method in brief: as §1

[12] = compound: Cc1nc(Nc2n[nH]c3c2CN(C(=O)N[C@H](CN(C)C)c2ccccc2)C3(C)C)c2sccc2n1
Method in brief: as §1

[13] = compound: Cc1nc(Nc2ncc(C(=O)Nc3c(C)cccc3Cl)s2)cc(N2CCN(CCO)CC2)n1 [dasatinib]
Method in brief: as §1

[14] = compound: Cc1ncc(-c2ccnc(Nc3ccc(S(C)(=O)=O)cc3)n2)n1C(C)C
Method in brief: as §1

[15] = compound: Cn1cc(-c2ccc3c(c2)CCN3C(=O)Cc2cccc(C(F)(F)F)c2)c2c(N)ncnc21
Method in brief: as §1

[16] = compound: Cn1cc(CNCC2CCN(c3ncc(C(=O)NO)cn3)CC2)c2ccccc21 [quisinostat]
Method in brief: as §1

[17] = compound: Cn1cncc1[C@@](N)(c1ccc(Cl)cc1)c1ccc2c(c1)c(-c1cccc(Cl)c1)cc(=O)n2C [tipifarnib]
Method in brief: as §1

[18] = compound: NC(=O)Nc1cc(-c2cccc(F)c2)sc1C(=O)N[C@H]1CCCNC1
Method in brief: as §1

[19] = compound: NC(=O)c1cnc(N[C@@H]2CCCC[C@@H]2N)nc1Nc1cccc(-n2nccn2)c1
Method in brief: as §1

[20] = compound: NC1(c2ccc(-c3nc4ccn5c(=O)[nH]nc5c4cc3-c3ccccc3)cc2)CCC1
Method in brief: as §1

Measured: log2 fold change

RIOK3 (UniProt O14730)
inactive: [1] 0.026 | [2] -0.032 | [3] -0.031 | [4] 0.021 | [5] -0.007 | [6] -0.009 | [7] -0.008 | [8] 0.036 | [9] -0.021 | [10] 0.008 | [11] 0.017 | [12] -0.027 | [13] -0.05 | [14] -0.076 | [15] 0.002 | [16] -0.063 | [17] 0.008 | [18] 0.01 | [19] 0.009 | [20] 0.014

REEP5 (UniProt Q00765)
UniProt Q00765, sequence (Q00765 whole entry, looked up): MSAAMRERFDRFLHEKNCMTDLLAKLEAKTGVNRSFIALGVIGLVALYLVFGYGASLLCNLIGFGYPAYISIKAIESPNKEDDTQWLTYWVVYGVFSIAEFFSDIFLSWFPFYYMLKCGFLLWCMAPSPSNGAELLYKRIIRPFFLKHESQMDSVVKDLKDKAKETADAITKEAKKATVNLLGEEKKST
inactive: [1] -0.001 | [2] -0.026 | [3] 0.024 | [4] -0.11 | [5] 0.01 | [6] 0.061 | [7] -0.052 | [8] -0.03 | [9] -0.027 | [10] 0.055 | [11] 0.107 | [12] -0.011 | [13] 0.056 | [14] 0.003 | [15] -0.012 | [16] 0.005 | [17] 0.026 | [18] -0.024 | [19] 0 | [20] -0.023

RABL3 (UniProt Q5HYI8)
UniProt Q5HYI8, sequence (Q5HYI8 whole entry, looked up): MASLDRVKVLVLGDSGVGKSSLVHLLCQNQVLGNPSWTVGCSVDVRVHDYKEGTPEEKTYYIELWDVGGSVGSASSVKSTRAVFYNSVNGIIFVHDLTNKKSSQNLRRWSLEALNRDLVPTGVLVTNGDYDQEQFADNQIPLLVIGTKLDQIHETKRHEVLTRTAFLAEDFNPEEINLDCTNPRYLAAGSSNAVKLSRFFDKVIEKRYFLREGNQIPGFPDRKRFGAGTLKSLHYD
inactive: [1] 0.036 | [2] -0.028 | [3] -0.102 | [4] -0.017 | [5] 0.198 | [6] -0.097 | [7] -0.003 | [8] 0.085 | [9] -0.05 | [10] 0.031 | [11] 0.049 | [12] -0.03 | [13] -0.077 | [14] -0.051 | [15] 0.01 | [16] -0.056 | [17] 0.08 | [18] 0.084 | [19] -0.003 | [20] 0.267

RARS (UniProt P54136)
UniProt P54136, sequence (P54136 whole entry, looked up): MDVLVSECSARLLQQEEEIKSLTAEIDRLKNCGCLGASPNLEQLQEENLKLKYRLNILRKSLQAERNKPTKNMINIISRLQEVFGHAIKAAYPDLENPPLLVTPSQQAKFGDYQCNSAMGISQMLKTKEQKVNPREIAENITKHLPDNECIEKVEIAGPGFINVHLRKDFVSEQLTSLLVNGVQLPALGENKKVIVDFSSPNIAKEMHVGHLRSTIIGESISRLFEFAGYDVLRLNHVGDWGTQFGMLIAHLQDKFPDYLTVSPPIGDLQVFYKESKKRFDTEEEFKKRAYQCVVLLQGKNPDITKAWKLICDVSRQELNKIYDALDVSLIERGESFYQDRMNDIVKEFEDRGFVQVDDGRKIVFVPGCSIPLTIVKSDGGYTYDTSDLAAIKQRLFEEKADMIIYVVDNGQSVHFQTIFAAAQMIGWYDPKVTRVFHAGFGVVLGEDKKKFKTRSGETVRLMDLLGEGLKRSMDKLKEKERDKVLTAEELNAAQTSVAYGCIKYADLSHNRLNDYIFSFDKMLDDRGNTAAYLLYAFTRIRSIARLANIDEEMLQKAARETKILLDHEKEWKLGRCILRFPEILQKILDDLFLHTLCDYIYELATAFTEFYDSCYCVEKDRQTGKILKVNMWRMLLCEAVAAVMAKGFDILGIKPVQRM
inactive: [1] 0.003 | [2] 0.019 | [3] -0.047 | [4] 0.039 | [5] -0.018 | [6] -0.078 | [7] 0.019 | [8] 0.042 | [9] -0.029 | [10] 0.041 | [11] 0.004 | [12] 0 | [13] -0.074 | [14] -0.017 | [15] 0.038 | [16] -0.017 | [17] 0.006 | [18] 0.049 | [19] 0.015 | [20] -0.023

SESN2 (UniProt P58004)
UniProt P58004, sequence (P58004 whole entry, looked up): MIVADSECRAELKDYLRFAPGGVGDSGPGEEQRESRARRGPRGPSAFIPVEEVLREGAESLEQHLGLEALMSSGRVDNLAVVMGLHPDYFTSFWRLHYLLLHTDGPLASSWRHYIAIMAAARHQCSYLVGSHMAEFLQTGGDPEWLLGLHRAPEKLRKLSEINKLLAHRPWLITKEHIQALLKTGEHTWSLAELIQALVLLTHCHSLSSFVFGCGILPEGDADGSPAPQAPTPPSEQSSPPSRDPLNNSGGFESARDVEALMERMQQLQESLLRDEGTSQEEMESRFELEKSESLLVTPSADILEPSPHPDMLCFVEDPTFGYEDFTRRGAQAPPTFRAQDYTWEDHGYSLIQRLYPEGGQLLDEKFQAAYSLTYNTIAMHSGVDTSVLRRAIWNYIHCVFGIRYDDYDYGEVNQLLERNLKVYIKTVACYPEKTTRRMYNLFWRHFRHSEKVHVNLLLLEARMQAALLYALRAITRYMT
inactive: [1] -0.085 | [2] -0.047 | [3] -0.042 | [4] 0.041 | [5] 0.047 | [6] 0.038 | [7] -0.006 | [8] -0.031 | [9] -0.15 | [10] 0.003 | [11] 0.019 | [12] 0.027 | [13] -0.023 | [14] 0.021 | [15] 0.028 | [16] -0.051 | [17] 0.007 | [18] 0.092 | [19] 0.034 | [20] -0.057

RAB8B (UniProt Q92930)
inactive: [1] 0.065 | [2] -0.018 | [3] 0.034 | [4] 0.037 | [5] 0.098 | [7] 0.003 | [8] -0.013 | [9] 0.088 | [10] -0.079 | [11] -0.136 | [12] -0.011 | [13] -0.038 | [14] -0.033 | [15] -0.096 | [16] -0.035 | [17] 0.075 | [18] 0.019 | [19] 0.099 | [20] 0.029
active: [6] -0.289

RBBP8 isoform 2 (UniProt Q99708)
inactive: [1] -0.042 | [2] 0.069 | [3] -0.085 | [4] 0.065 | [5] 0.032 | [6] -0.013 | [7] 0.177 | [8] 0.024 | [9] -0.079 | [10] 0.007 | [11] -0.07 | [12] -0.003 | [13] 0.063 | [14] 0.081 | [15] 0.031 | [16] 0.074 | [17] 0.022 | [18] 0.033 | [19] 0.035 | [20] -0.026

RSU1 (UniProt Q15404)
UniProt Q15404, sequence (Q15404 whole entry, looked up): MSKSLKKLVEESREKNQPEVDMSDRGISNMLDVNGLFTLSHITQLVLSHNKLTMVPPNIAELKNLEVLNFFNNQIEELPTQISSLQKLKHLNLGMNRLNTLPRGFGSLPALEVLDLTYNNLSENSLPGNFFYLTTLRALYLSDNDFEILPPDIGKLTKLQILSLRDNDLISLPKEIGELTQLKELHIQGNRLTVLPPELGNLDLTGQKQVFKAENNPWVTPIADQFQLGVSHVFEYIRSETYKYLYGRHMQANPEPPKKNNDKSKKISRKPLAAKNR
active: [4] 0.329
inactive: [1] 0.001 | [2] 0.045 | [3] 0.07 | [5] 0.007 | [6] -0.116 | [7] 0.015 | [8] -0.045 | [9] 0.039 | [10] -0.135 | [11] 0.011 | [12] -0.011 | [13] 0.007 | [14] -0.028 | [15] 0.001 | [16] 0.112 | [17] 0.016 | [18] -0.002 | [19] 0.007 | [20] 0.002

RCAN1 (UniProt P53805)
UniProt P53805, sequence (P53805 whole entry, looked up): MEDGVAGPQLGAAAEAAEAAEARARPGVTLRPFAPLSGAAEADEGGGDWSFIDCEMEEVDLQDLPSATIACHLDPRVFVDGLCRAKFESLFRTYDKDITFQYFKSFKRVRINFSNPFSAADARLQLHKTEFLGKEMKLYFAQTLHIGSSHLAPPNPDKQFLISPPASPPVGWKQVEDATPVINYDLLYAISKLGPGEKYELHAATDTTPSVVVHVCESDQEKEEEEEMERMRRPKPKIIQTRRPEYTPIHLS
inactive: [1] -0.017 | [2] -0.048 | [3] -0.127 | [4] -0.088 | [5] -0.012 | [6] 0.041 | [7] 0.017 | [8] -0.039 | [9] 0.123 | [10] -0.03 | [12] 0.008 | [13] 0.023 | [14] -0.055 | [15] 0.038 | [16] -0.217 | [17] 0.131 | [18] 0.117 | [19] 0.088 | [20] 0.036
active: [11] -0.457

SERPINI1 (UniProt Q99574)
UniProt Q99574, sequence (Q99574 whole entry, looked up): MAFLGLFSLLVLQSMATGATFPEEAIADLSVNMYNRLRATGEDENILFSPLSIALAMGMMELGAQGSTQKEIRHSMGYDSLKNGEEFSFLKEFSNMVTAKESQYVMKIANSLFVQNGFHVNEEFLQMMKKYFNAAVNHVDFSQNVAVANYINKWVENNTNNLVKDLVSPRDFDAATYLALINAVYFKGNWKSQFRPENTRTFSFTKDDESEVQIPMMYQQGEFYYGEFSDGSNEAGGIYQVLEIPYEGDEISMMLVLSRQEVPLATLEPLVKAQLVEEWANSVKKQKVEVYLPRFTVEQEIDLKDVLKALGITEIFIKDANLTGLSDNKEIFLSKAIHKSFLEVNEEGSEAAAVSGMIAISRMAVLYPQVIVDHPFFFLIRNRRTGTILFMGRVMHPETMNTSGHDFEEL
inactive: [1] 0.034 | [2] -0.061 | [3] 0.001 | [4] 0.036 | [5] 0.007 | [6] 0.055 | [7] 0.014 | [8] -0.042 | [9] -0.065 | [10] 0.04 | [11] -0.04 | [12] -0.013 | [13] 0.038 | [14] -0.034 | [15] -0.013 | [16] 0.035 | [17] 0.036 | [18] 0.003 | [19] 0.009 | [20] -0.015

SASS6 (UniProt Q6UVJ0)
UniProt Q6UVJ0, sequence (Q6UVJ0 whole entry, looked up): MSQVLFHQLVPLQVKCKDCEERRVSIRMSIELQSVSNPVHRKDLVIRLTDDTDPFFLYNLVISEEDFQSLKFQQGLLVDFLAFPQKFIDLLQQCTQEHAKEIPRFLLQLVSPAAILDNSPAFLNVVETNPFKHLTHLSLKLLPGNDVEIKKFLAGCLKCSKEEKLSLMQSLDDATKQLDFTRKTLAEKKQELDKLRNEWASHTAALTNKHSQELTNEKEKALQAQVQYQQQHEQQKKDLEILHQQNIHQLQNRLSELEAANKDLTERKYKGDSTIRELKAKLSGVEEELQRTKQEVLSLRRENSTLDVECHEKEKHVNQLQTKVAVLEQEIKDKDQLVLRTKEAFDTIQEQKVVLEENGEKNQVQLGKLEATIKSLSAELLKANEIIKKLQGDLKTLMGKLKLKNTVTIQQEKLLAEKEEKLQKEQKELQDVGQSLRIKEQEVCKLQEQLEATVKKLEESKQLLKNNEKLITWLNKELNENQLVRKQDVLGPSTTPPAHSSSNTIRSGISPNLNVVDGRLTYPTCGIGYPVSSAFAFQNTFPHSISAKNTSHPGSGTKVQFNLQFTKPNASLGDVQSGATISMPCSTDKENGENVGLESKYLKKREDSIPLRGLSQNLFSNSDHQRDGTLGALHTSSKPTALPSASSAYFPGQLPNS
inactive: [1] 0.001 | [2] -0.056 | [3] -0.01 | [4] 0.099 | [5] -0.018 | [6] -0.076 | [7] 0.004 | [8] -0.01 | [9] -0.032 | [10] -0.054 | [11] -0.032 | [12] 0.01 | [13] -0.083 | [14] 0.017 | [15] 0.008 | [16] -0.045 | [17] -0.03 | [18] 0.03 | [19] 0.044 | [20] 0.003

RAB21 (UniProt Q9UL25)
UniProt Q9UL25, sequence (Q9UL25 whole entry, looked up): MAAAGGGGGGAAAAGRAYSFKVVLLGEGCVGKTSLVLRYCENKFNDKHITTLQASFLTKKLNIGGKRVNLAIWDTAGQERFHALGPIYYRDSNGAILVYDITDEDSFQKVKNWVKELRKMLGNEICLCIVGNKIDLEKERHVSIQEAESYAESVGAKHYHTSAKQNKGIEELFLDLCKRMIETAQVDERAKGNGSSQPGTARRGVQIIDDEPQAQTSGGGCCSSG
inactive: [1] -0.028 | [2] -0.053 | [3] -0.001 | [4] 0.208 | [5] -0.087 | [6] -0.112 | [7] -0.013 | [8] -0.055 | [9] -0.059 | [10] -0.09 | [11] 0.069 | [12] -0.036 | [13] 0.043 | [14] -0.017 | [15] -0.022 | [16] -0.023 | [17] -0.051 | [18] 0.019 | [19] -0.017 | [20] -0.007

RBM5 (UniProt P52756)
inactive: [1] 0.029 | [2] -0.013 | [3] 0.005 | [4] -0.268 | [5] -0.058 | [6] -0.015 | [7] 0 | [8] 0.058 | [9] -0.051 | [10] 0.089 | [11] 0.146 | [12] -0.085 | [13] 0.073 | [14] 0.028 | [15] -0.003 | [16] 0.027 | [17] -0.015 | [18] 0.009 | [19] 0.114 | [20] 0.185

RCOR3 isoform 3 (UniProt Q9P2K3)
inactive: [1] 0.016 | [2] 0.023 | [3] 0.011 | [4] 0.014 | [5] -0.029 | [6] -0.024 | [7] 0.009 | [8] -0.048 | [9] -0.035 | [10] 0.004 | [11] -0.016 | [12] -0.028 | [13] -0.052 | [14] 0.038 | [15] 0.01 | [16] 0.022 | [17] 0.011 | [18] 0.03 | [19] 0.029 | [20] 0.014

RNF40 (UniProt O75150)
UniProt O75150, sequence (O75150 whole entry, looked up): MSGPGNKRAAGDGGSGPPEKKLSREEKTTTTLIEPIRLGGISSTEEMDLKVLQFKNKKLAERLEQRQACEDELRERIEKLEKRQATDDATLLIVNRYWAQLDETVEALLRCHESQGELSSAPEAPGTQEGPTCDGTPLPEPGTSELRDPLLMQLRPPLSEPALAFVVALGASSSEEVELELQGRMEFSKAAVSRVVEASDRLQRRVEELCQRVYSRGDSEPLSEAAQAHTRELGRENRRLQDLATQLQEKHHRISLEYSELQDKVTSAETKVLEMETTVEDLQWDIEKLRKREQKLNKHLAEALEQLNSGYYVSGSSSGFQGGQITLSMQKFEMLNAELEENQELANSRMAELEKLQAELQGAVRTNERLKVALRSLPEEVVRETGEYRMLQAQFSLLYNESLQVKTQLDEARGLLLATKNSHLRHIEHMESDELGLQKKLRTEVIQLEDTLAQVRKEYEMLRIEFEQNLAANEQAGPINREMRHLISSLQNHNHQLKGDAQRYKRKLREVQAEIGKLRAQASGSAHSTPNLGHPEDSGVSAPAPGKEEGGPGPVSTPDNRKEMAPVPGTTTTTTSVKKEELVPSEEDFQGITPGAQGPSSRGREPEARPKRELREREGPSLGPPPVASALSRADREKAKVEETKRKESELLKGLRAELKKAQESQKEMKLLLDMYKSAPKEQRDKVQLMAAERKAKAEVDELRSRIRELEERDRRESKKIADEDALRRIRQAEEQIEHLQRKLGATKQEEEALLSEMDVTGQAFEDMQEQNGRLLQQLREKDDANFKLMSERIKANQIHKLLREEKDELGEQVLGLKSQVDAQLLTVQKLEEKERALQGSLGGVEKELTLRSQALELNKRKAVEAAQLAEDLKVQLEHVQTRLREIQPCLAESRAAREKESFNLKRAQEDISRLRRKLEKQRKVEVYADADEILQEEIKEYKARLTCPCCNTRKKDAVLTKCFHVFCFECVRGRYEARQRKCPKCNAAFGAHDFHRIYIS
inactive: [1] -0.019 | [2] -0.005 | [3] -0.01 | [4] -0.011 | [5] -0.001 | [6] -0.048 | [7] -0.002 | [8] 0.002 | [9] 0.01 | [10] 0.03 | [11] -0.022 | [12] 0.009 | [13] -0.012 | [14] 0.003 | [15] 0.031 | [16] -0.029 | [17] 0.003 | [18] 0.031 | [19] 0.009 | [20] -0.012

SERINC3 (UniProt Q13530)
UniProt Q13530, sequence (Q13530 whole entry, looked up): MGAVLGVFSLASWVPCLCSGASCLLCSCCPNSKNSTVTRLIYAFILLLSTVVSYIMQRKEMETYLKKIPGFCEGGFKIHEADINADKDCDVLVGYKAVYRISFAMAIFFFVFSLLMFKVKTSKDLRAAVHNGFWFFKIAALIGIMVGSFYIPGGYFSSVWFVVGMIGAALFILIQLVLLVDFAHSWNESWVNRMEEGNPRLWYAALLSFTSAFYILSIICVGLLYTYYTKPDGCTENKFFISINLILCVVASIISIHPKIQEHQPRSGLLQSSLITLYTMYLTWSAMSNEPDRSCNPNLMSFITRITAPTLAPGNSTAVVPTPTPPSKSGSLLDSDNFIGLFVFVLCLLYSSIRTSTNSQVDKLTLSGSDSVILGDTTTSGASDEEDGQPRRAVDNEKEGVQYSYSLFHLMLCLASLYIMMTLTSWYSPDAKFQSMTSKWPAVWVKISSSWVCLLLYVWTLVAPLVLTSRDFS
inactive: [1] -0.052 | [2] -0.028 | [3] -0.07 | [5] -0.001 | [6] 0.16 | [7] -0.012 | [8] 0.03 | [9] -0.014 | [10] 0.075 | [11] 0.022 | [12] 0.023 | [13] 0.026 | [14] -0.006 | [15] 0.009 | [16] -0.131 | [17] -0.036 | [18] 0.04 | [19] 0.008 | [20] -0.083
active: [4] -0.38

Reference: the supplement of paper PMC10849652
